# Sampled rows, rich in hits. Any-hit rate of the full collection: about 2.3%.
# mIDH1 inhibitor: human IDH1 R132H inhibition; O75874; IDH1-R132H enzyme, NADPH consumption, diaphorase/resazurin fluorescence; Potency, µM (doses to about 76.6 µM), inactives show at the highest dose activity change, negative = inhibition, most hits filed as inhibitors; 0.093% of 390,000 active; note: potency is the fitted concentration of half-maximal effect; % is set by controls: 0 for no effect and ±100 for the full control effect; nearly all actives have a fitted effect of over 65% in size
# Target sequence (O75874 whole entry R132H, stated change not applied): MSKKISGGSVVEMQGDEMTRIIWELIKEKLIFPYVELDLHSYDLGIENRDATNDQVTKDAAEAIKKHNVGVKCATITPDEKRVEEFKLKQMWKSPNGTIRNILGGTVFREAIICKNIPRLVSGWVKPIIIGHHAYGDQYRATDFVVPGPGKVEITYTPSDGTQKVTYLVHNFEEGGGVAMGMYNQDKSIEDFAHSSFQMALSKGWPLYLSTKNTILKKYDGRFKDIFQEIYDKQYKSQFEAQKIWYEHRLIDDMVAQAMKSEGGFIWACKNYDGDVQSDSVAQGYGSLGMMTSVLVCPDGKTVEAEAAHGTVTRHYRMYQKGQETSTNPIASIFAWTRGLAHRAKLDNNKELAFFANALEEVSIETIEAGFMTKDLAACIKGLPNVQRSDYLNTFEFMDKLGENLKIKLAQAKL
#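 IDH1-R132H (0.5 ug/mL dispensed) in pH 7.5 Tris buffer was preincubated 30 min with compound, then given a substrate mix of 0.016 mM NADPH and 2 mM alpha-KG for 80 min at room temperature; remaining NADPH was read by diaphorase/resazurin fluorescence.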
# Nrf2 activator: activates Nrf2 signaling. AREc32 ARE-luciferase reporter (MCF7-derived line), luminescence, 24 h. Potency, µM (titrated, usually from 46.1 µM), for the others: at the highest dose activation, hits mostly activators. 0.31% of 410,000 active; note: potency is the fitted concentration of half-maximal effect; % of control where 0% means no effect; nearly all actives have a fitted effect of over 65% in size
#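 Nrf2 activation is followed as ARE-luciferase induction in the AREc32 line after one day of compound treatment; luminescence is read with Steady-Glo.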
# Giardia kill: Giardia lamblia killing; Giardia lamblia trophozoite viability; activity change, % at 7.66 µM, hits read low; 0.15% of 340,000 active; AID 540267; in the data active = activity change below about -80%; inconclusive = between about -30% and that limit;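 note: parasites exposed to compound for two days anaerobically before the ATP read; % is set by controls: 0 for no effect and ±100 for the full control effect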
#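 Compounds were tested on trophozoites seeded at 100 cells/well and held 48 hrs at 37 deg C anaerobically. An ATP-based luminescent kit measured the remaining live cells.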
# A549 viability: counter-screen for Nrf2 inhibitors: cytotoxicity in A549 cells; Potency, µM (highest dose often 46 µM), without a hit: at the highest dose activity change, negative = cytotoxicity, most hits filed as inhibitors; 0.16% of 390,000 active; A549 ARE-Fluc cells, CellTiter-Fluor viability, 18-24 h; AID 504648; note: potency is the fitted concentration of half-maximal effect; % is set by controls: 0 for no effect and ±100 for the full control effect
#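 Cytotoxicity counterscreen: CellTiter-Fluor fluorescence was measured in A549 ARE_Fluc cells after 18-24 h of compound exposure in a concentration series. The subsequent BugLite luminescent read reports ARE-luciferase activity.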
# Nrf2 block: inhibitors of Nrf2 signaling; AID 504444; Potency, µM (doses to about 46 µM), for the others: at the top dose activity change, negative = inhibition, usual class: inhibitors; A549 ARE-Fluc reporter, luciferase luminescence, 18-24 h; 2.1% of 360,000 active; note: potency is the fitted concentration of half-maximal effect; % is set by controls: 0 for no effect and ±100 for the full control effect; nearly all actives have a fitted effect of over 60% in size
#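 Reporter: ARE-Fluc in A549. Exposure: 18-24 h, 37 °C, 5% CO2, 5% FBS OPTI-MEM. Readouts: fluorescent cytotoxicity (CellTiter-Fluor), then luminescent Nrf2 signal after BugLite.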
# Apoferritin bind: candidate novel general anesthetic via apoferritin binding. P02791. apoferritin/1-aminoanthracene competitive binding, fluorescence. Potency, µM (series often up to 77.5 µM), without a hit: at the top dose activity change, negative = displacement, usual class: inhibitors. 0.074% of 350,000 active; note: potency is the fitted concentration of half-maximal effect; % is set by controls: 0 for no effect and ±100 for the full control effect; nearly all actives have a fitted effect of over 20% in size
# Target sequence (P02791 2-175 limits assumed): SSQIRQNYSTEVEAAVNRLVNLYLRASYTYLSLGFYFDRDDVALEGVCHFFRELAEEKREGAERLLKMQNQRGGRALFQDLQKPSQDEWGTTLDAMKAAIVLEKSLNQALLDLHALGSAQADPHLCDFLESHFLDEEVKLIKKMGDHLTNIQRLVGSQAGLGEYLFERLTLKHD
#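 Steps: apoferritin (10 uM) was premixed with half-saturated 1-AMA in PBS, compounds were pin-transferred, plates stood 10 min at room temperature, fluorescence was read at 380/535 nm, and curves were fitted with a Hill equation.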
# The depositor's hits bear a star; ? = inconclusive; . = no result given; [ ] = another dose, or the depositor's remark. Unless noted, calls come from the whole dose curve; as a rule, active = well fitted curve in the direction sought with a large enough effect; inconclusive = small, poorly fitted or top-dose-only effect, or another doubt; inactive = no such curve, though single readings can be large; an effect the other way counts as inactive or inconclusive.
SMILES,mIDH1 inhibitor,Nrf2 activator,Giardia kill,A549 viability,Nrf2 block,Apoferritin bind
CC(C)Oc1ccc(CNC(=O)C2CCCN(S(=O)(=O)c3ccc4c(ccn4C)c3)C2)cc1 (configuration not stated),15%,3%,.,0%,.,96%
COc1cc(C2c3cc4c(cc3C(OC(C)=O)[C@H]3COC(=O)C23)OCO4)cc(OC)c1OC (some centres not stated),.,.,.,.,.,-3%
CC(C)C[C@H](NC(=O)[C@H](Cc1ccccc1)NC(=O)CNC(=O)[C@@H](COC(C)(C)C)NC(=O)[C@@H](N)Cc1ccc(O)cc1)C(=O)N[C@H](C(=O)O)[C@@H](C)OC(C)(C)C,.,.,.,.,.,5%
Cc1ccc(-c2cc(-c3ccccc3)cc(-c3ccccc3)[n+]2-c2ccccc2)cc1,1%[38.3 µM],-3%,13,?,18µM*,.
CCC(=NCCc1ccccc1)c1c(O)n(C)c(=O)n(C)c1=O,7%,1%,-4,2%,21µM*,-6%
COC(=O)C1=C(c2ccc(Cl)c(C(F)(F)F)c2)C[C@@H]2CC[C@H]1N2C(=O)N1CCC(O)(c2ccc(Cl)cc2)CC1,-2%,0%,5,?,23µM*,.
CNC(=O)Oc1ccc(-c2cn3cc(Cl)ccc3n2)cc1,11%,-1%,-86*,-7%,?,-8%
CC(=O)OC1CCC2(C)C(CCC3C2CC(=O)C2(C)C3CC(N3CC3)C2C(C)=O)C1 (configuration not stated),7%,?,-8,18µM*,14%,.
Cc1c(N=Cc2c(O)n(Cc3ccccc3)c(=O)[nH]c2=O)c(=O)n(-c2ccccc2)n1C,2%,0%,11,-2%,23%,-11%
CC(C)[C@@]1(NC(=O)[C@H]2CC3c4cccc5[nH]cc(c45)C[C@H]3N(C)C2)O[C@@]2(O)C3CCCN3C(=O)[C@@H](Cc3ccccc3)N2C1=O (some centres not stated),.,.,.,.,.,-1%
CN1C2CCC1/C(=C/c1ccccn1)C(=O)/C2=C\c1ccccn1,1%,-3%,-15,7.3µM*,5.8µM*,-9%
COc1cc2c3cc1Oc1cc(ccc1O)C[C@@H]1c4c(cc(OC)c(O)c4Oc4ccc(cc4)C[C@H]3N(C)CC2)CCN1C,-5%,1%,0,8.2µM*,-13%,3%
O=C(CSC1c2ccccc2-c2ccccc21)N/N=C/c1ccccc1O,5%,4%,-2,21µM*,5.2µM*,-10%
CC1C(OC(=O)CCC(=O)NC(C)(C)CO)O[C@H]2OC3(C)CC[C@H]4[C@H](C)CCC1C24OO3 (some centres not stated),-15%,5%,24,-14%,?,-12%
C[C@H]1[C@H](OC(=O)CCC(=O)NCc2ccc(C(=O)O)cc2)O[C@@H]2O[C@@]3(C)CC[C@H]4[C@H](C)CC[C@@H]1C24OO3,0%,11%,-8,21µM*,21µM*,-3%
COc1ccc(C2=NCC(=O)N(CC(=O)NCc3ccco3)c3sc4c(c32)CCCC4)cc1,6%,6%,9,?,21µM*,-23%
COc1cc2c3cc1Oc1c(OC)c(OC)cc4c1[C@H](Cc1ccc(cc1)Oc1cc(ccc1O)C[C@H]3N(C)CC2)N(C)CC4,1%,4%,13,13µM*,-11%,.
O=C(CSC1c2ccccc2-c2ccccc21)N/N=C/c1ccc(C(=O)O)cc1,-1%,0%,4,-3%,1%,-7%
CCC(C(=O)Nc1ccccc1C(=O)OC)n1nc(C)c2c(C)n(-c3ccc(C)cc3)nc2c1=O (configuration not stated),-10%,-1%,.,-22%,18µM*,-7%
COc1ccc2c(c1)/C(=C/c1cnc[nH]1)C(=O)N2,0%,-2%,-23,?,18µM*,-6%
O=C(CCC1CCCC1)c1c(O)c2ccccc2oc1=O,10%,6%,2,?,21µM*,1%
COC(=O)C(C)Oc1ccc(Cc2ncc(C(F)(F)F)cc2Cl)cc1 (configuration not stated),5%,0%,-5,0%,-1%,?
COc1cc2c3c(c1OC)Oc1ccc(cc1)C[C@H]1c4c(cc(OC)c(OC)c4Oc4ccc(cc4)C[C@@H]3N(C)CC2)CCN1C,0%,1%,14,-27%,-7%,.
C=CCc1cc(OC)c2c(c1)OCO2,-7%,0%,-5,0%,3%,.
COc1cccc2c1cc([N+](=O)[O-])c1c(C(=O)O)cc3c(c12)OCO3,0%,-1%,0,?,12µM*,.
SMILES,mIDH1 inhibitor,Nrf2 activator,Giardia kill,A549 viability,Nrf2 block,Apoferritin bind
C[C@@H]1OC(=O)[C@H]2C[C@H]3CCCC[C@@H]3[C@@H](/C=C/[C@H]3CCC[C@H](C)N3C)[C@@H]12,.,.,.,.,.,0%
CN1C(=O)[C@]23CC4=CC=C[C@H](O)[C@H]4N2C(=O)[C@@]1(CO)SS3,.,.,.,.,.,-6%
COC(=O)C1=C(c2cc3ccccc3s2)C[C@@H]2CC[C@H]1N2C(=O)N1CCC(C)CC1,5%,0%,36,-9%,26µM*,.
Cc1cccc(C2=NCC(=O)N(CC(=O)NCc3ccco3)c3sc4c(c32)CCCC4)c1,-2%,0%,16,-19%,?,?
COc1ccc2c(c1)[C@@]13CCCCC1[C@@H](C2)N(C)CC3 (some centres not stated),.,.,.,.,.,5%
COC(=O)C1=C(c2cc3ccccc3s2)C[C@@H]2CC[C@H]1N2C(=O)NCC1CC1,-3%,1%,-8,-15%,18µM*,.
O=c1[nH]c(=O)n(CCC2=CCCCC2)c(O)c1/C=N/Nc1ccccc1,1%,0%,14,-13%,23µM*,?
C[C@@H](N)[C@@H](O)c1ccc(O)c(O)c1,.,.,.,.,.,-1%
Cn1c(O)c(C(=Nc2ccccc2)SCc2ccc(Cl)cc2)c(=O)n(C)c1=O,0%,16%,0,?,23µM*,1%
COC(=O)C1=C(c2ccc(OC(F)(F)F)cc2)C[C@@H]2CC[C@H]1N2C(=O)N1CCC(C)CC1,10%,4%,?,-7%,18µM*,.
CCC(=NCc1ccco1)c1c(O)n(C)c(=O)n(C)c1=O,3%,7%,-18,-10%,?,-7%
CCC12CN3CC(CC)(CN(C1)C3c1ccccn1)C2=O (configuration not stated),9%,0%,.,0%,17%,-2%
Cc1c(N=Nc2c(O)n(Cc3ccccc3)c(=O)[nH]c2=O)c(=O)n(-c2ccccc2)n1C,4%,0%,34,16µM*,5.2µM*,-16%

# Screening results: PubChem BioAssay, National Center for Advancing Translational Sciences (NCATS)
